Screens: PubChem, National Center for Advancing Translational Sciences (NCATS)
GLP1R ag: qHTS of GLP-1 Receptor Agonists | HEK293 GLP-1R CRE-luciferase, luminescence, 4-6 h; cells express a hypersensitive GLP-1R form | Potency, µM (top dose mostly 45.6 µM), for inactives: at the highest dose activation, usual class: activators | hit rate 0.007% among 380,000 | AID 624172, 2012; also: % of control where 0% means no effect
Target sequence (P43220 whole entry, looked up): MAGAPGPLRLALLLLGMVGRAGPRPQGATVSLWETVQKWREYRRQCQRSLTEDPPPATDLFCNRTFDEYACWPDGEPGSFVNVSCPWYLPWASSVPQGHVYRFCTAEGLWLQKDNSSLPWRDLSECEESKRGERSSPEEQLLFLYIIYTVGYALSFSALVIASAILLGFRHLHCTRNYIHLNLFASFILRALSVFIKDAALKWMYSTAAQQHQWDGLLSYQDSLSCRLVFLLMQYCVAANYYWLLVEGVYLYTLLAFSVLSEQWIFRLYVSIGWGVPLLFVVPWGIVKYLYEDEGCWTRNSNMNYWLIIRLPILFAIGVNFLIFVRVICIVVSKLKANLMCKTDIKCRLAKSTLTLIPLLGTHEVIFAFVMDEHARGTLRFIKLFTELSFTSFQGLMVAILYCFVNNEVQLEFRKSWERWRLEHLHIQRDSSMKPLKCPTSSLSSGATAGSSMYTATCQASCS
S2 tox: Viability Counterscreen for Primary qHTS for Inhibitors of ATXN expression; S2 cells (HEK-293 line with an ATXN2-luciferase reporter) viability, CellTiter-Fluor protease fluorescence, 24 h; Potency, µM (series often up to 56.7 µM), actives largely listed as cytotoxic; hit rate 0.49% among 400,000; also: nearly all actives have a fitted effect of over 40% in size
HepG2 tox-1: qHTS for Inhibitors of TGF-b: Cytotox Counterscreen. hit rate 0.76% among 410,000. HepG2 CAGA-GFP viability, ATP luminescence, 18 h. AID 588856, 2011. Potency, µM (titrated, usually from 46.1 µM), for inactives: at the highest dose activity change, negative = cytotoxicity, hits mostly cytotoxic
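CellTiter-Glo luminescence gave cytotoxicity after 18 hours at 37 degrees C. The cells were HepG2 CAGA-GFP in 1% FBS DMEM, stimulated with 500 pg/mL TGF-beta after compound addition. %Activity was normalised to no-cell wells (complete cell-killing) and DMSO (no toxicity), and curves were fitted and classified.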
ATXN2 expr inh: Primary qHTS for Inhibitors of ATXN expression; HEK-293 ATXN2-luciferase reporter, luminescence, 24 h; Potency, µM (top dose mostly 57 µM), for inactives: at the highest dose activity change, negative = inhibition, usual class: inhibitors; hit rate 0.72% among 360,000; AID 1745845, 2022; also: % is scaled to controls: 0 for no effect and ±100 for the full control effect; nearly all actives have a fitted effect of over 55% in size
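ATXN2-luciferase reporter cells (luciferase flanked by upstream and downstream ATXN2 gene portions) were treated 24 h at 37 °C with compounds at up to 57 uM. SteadyGlo luminescence gave expression; GF-AFC fluorescence gave viability.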
GLP-1R inv ag: qHTS of GLP-1 Receptor Inverse Agonists (Inhibition Mode); Potency, µM (series often up to 38.3 µM), inactives show at the top dose activity change, negative = inhibition, most hits filed as inhibitors; Glucagon-like peptide 1 receptor (Homo sapiens), P43220; hit rate 1.6% among 410,000; HEK293 GLP-1R CRE-luciferase, luminescence, 24 h; GLP-1R form is constitutively active; also: % is scaled to controls: 0 for no effect and ±100 for the full control effect; nearly all actives have a fitted effect of over 55% in size
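HEK293 cells stably co-expressing a cAMP-responsive luciferase reporter and constitutively active GLP-1R were seeded, incubated 12 h, then exposed to compounds for 24 h at 37 C. Luminescence was read 12 min after detection reagent; inverse agonists lower signal.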
TGFb SMAD3 inh: qHTS for Inhibitors of TGF-b. HepG2 CAGA-GFP TGF-b/SMAD3 reporter, GFP fluorescence, 18 h; TGF-beta stimulated, 500 pg/mL final. Potency, µM (top dose mostly 46.1 µM), inactives show at the top dose activity, negative = inhibition, hits mostly inhibitors. hit rate 1.2% among 410,000; also: % is scaled to controls: 0 for no effect and ±100 for the full control effect; nearly all actives have a fitted effect of over 65% in size
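Inhibition of TGF-beta-driven CAGA-GFP reporter expression in HEPG2 cells is measured by cellular GFP fluorescence after 18 h stimulation with 500 pg/mL recombinant TGF-beta in 1% FBS medium at 37 degrees C.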
TGFb CAGA inh: qHTS for Inhibitors of TGF-b: Confirmation of Cherry Picks; shares compounds with TGFb SMAD3 inh; HepG2 CAGA-GFP TGF-b reporter, GFP fluorescence, 18 h; cells stimulated with TGF-beta, 500 pg/mL; Potency, µM (doses to about 46.1 µM), without a hit: at the highest dose activity, negative = inhibition, hits mostly inhibitors; hit rate 63% among 1,600; also: % is scaled to controls: 0 for no effect and ±100 for the full control effect; nearly all actives have a fitted effect of over 65% in size
HepG2 tox-2: qHTS for Inhibitors of TGF-b: Cytotox Counterscreen for Cherry Picks; shares compounds with TGFb SMAD3 inh; HepG2 CAGA-GFP viability, ATP luminescence, 18 h; cells stimulated with TGF-beta, 500 pg/mL; Potency, µM (doses to about 46.1 µM), for the others: top-dose activity, negative = cytotoxicity, usual class: inhibitors; hit rate 27% among 1,600; also: % is scaled to controls: 0 for no effect and ±100 for the full control effect; nearly all actives have a fitted effect of over 70% in size
CCL64 TGFb inh: qHTS for Inhibitors of TGF-b: CCL64 Cells Orthogonal Assay for Cherry Picks; shares compounds with TGFb SMAD3 inh; CCL64 CAGA-GFP reporter, TGF-b stimulated, GFP fluorescence, 18 h; Potency, µM (top dose mostly 46.1 µM), for inactives: at the top dose activity, negative = inhibition, most hits filed as inhibitors; hit rate 41% among 1,600; also: nearly all actives have a fitted effect of over 65% in size
TGFb COP inh: qHTS for Inhibitors of TGF-b: Hit Validation in HepG2 Cells using COP promoter. Potency, µM (titrated, usually from 46.1 µM), without a hit: top-dose activity, negative = inhibition, actives largely listed as inhibitors. shares compounds with TGFb SMAD3 inh. hit rate 3% among 1,600. HepG2 COP-GFP TGF-b reporter, GFP fluorescence, 18 h; cells stimulated by added recombinant TGF-beta; also: nearly all actives have a fitted effect of over 70% in size
* marks the source's active call; other numbers are inactive results. The list is not random: actives were taken first. Their share in the collection is about 3.7%. Calls follow the shape of the dose curve; as a rule, active = well fitted curve in the direction sought with a large enough effect; inconclusive = small, poorly fitted or top-dose-only effect, or another doubt; inactive = no such curve, though single readings can be large; an effect the other way counts as inactive or inconclusive. Potency is read from the fitted curve at half-maximal effect.

What do the screens show for `Cc1cccc(CN2C(=O)N/C(=C/c3ccc(C)s3)C2=O)c1`?
GLP1R ag: -9%; S2 tox: inactive; HepG2 tox-1: -2%; ATXN2 expr inh: 1%; GLP-1R inv ag: inconclusive; TGFb SMAD3 inh: 62%

What do the screens show for `O=C(c1ccc(F)cc1)C(CN1CCOCC1)c1ccccc1` (stereo not drawn)?
GLP1R ag: -47%; HepG2 tox-1: 18µM*; ATXN2 expr inh: inconclusive; GLP-1R inv ag: inconclusive; TGFb SMAD3 inh: 3.5µM*; TGFb CAGA inh: 7.3µM*; HepG2 tox-2: 16µM*; CCL64 TGFb inh: 3.7µM*; TGFb COP inh: inconclusive

Results for COc1ccc(/C=C2/CSC/C(=C/c3ccc(OC)c(OC)c3)C2=O)cc1OC ?
GLP1R ag: 9%; S2 tox: 4µM*; HepG2 tox-1: -3%; ATXN2 expr inh: 5.6µM*; GLP-1R inv ag: 5µM*; TGFb SMAD3 inh: 6.3µM*; TGFb CAGA inh: 1.3µM*; HepG2 tox-2: 3.3µM*; CCL64 TGFb inh: 2.3µM*; TGFb COP inh: 9%

Results for Cc1ccc2nc3c(c(Nc4ccc5c(c4)OCCO5)c2c1)CCC3 ?
GLP1R ag: -3%; S2 tox: inconclusive; HepG2 tox-1: -20%; ATXN2 expr inh: -34%; GLP-1R inv ag: inconclusive; TGFb SMAD3 inh: 3.5µM*; TGFb CAGA inh: inconclusive; HepG2 tox-2: inconclusive; CCL64 TGFb inh: inconclusive; TGFb COP inh: 78%

What do the screens show for `Cc1ccc(C)c(CN2C[C@H](Sc3ccccn3)C[C@H]2C(=O)Nc2ccc3sc(C)nc3c2)c1`?
S2 tox: inactive

Results for Cc1ccc(-c2ccc3c(c2)O[C@H](CN(C)C(=O)Nc2ccc(C(F)(F)F)cc2)[C@H](C)CN([C@H](C)CO)S3(=O)=O)cc1 ?
GLP1R ag: 1%; S2 tox: inconclusive; HepG2 tox-1: -14%; ATXN2 expr inh: 0%; GLP-1R inv ag: inconclusive; TGFb SMAD3 inh: 22µM*; TGFb CAGA inh: 18µM*; HepG2 tox-2: inconclusive; CCL64 TGFb inh: inconclusive; TGFb COP inh: 47%

How did COc1ccc(-n2c(-c3ccc(Cl)cc3)c[n+]3c2CCc2ccccc2-3)cc1 do in these assays?
GLP1R ag: 4%; S2 tox: inactive; HepG2 tox-1: -20%; ATXN2 expr inh: inconclusive; GLP-1R inv ag: -13%; TGFb SMAD3 inh: -17%

What do the screens show for `CC(C)N1CCN(C(=O)c2cnn(-c3nccc(-c4ccc5c(c4)OCO5)n3)c2-c2ccco2)CC1`?
S2 tox: inactive

What do the screens show for `O=C(Nc1ccc(S(=O)(=O)N2CCOCC2)cc1)c1ccc([N+](=O)[O-])s1`?
GLP1R ag: 4%; S2 tox: inactive; HepG2 tox-1: -21%; ATXN2 expr inh: -26%; GLP-1R inv ag: 40%; TGFb SMAD3 inh: 4.5µM*; TGFb CAGA inh: 1.6µM*; HepG2 tox-2: 5.2µM*; CCL64 TGFb inh: -17%; TGFb COP inh: 29%

Results for COc1cccc(C2C3=C(N=c4s/c(=C\c5ccc(O)cc5)c(=O)n42)c2ccccc2CC3)c1OC (stereo not drawn) ?
GLP1R ag: 0%; S2 tox: inactive; HepG2 tox-1: 1%; ATXN2 expr inh: 6%; GLP-1R inv ag: -1%; TGFb SMAD3 inh: 24%

What do the screens show for `C=CC(=O)Nc1cccc(Oc2ccnc(Nc3ccc(N4CCN(C)CC4)cc3)n2)c1`?
GLP1R ag: -3%; S2 tox: inconclusive; HepG2 tox-1: -10%; ATXN2 expr inh: 0%; GLP-1R inv ag: inconclusive; TGFb SMAD3 inh: 13µM*; TGFb CAGA inh: 15µM*; HepG2 tox-2: 23µM*; CCL64 TGFb inh: 12µM*; TGFb COP inh: 22%

How did CC(=O)c1c(C(C)=O)c(C)n(-c2cccc([N+](=O)[O-])c2)c1C do in these assays?
GLP1R ag: -1%; S2 tox: inactive; HepG2 tox-1: -18%; ATXN2 expr inh: -8%; GLP-1R inv ag: 31%; TGFb SMAD3 inh: 12%

What do the screens show for `CCCCC(=O)NC(c1cccc([N+](=O)[O-])c1)c1ccc2cccnc2c1O` (stereo not drawn)?
GLP1R ag: -1%; S2 tox: inconclusive; HepG2 tox-1: 10%; GLP-1R inv ag: inconclusive; TGFb SMAD3 inh: inconclusive; TGFb CAGA inh: 10µM*; HepG2 tox-2: 7.3µM*; CCL64 TGFb inh: inconclusive; TGFb COP inh: 10%

What do the screens show for `Cc1noc(C)c1COc1ccccc1C(=O)N(C)Cc1ccc(C(C)(C)C)cc1`?
GLP1R ag: 11%; S2 tox: inactive; HepG2 tox-1: -26%; GLP-1R inv ag: inconclusive; TGFb SMAD3 inh: 11µM*; TGFb CAGA inh: 16µM*; HepG2 tox-2: inconclusive; CCL64 TGFb inh: inconclusive; TGFb COP inh: 44%

How did CC1(C)CC(=O)C=C(NC2=CC3OC(c4ccccc4)OCC3OC2=O)C1 (stereo not drawn) do in these assays?
GLP1R ag: -55%; S2 tox: inconclusive; HepG2 tox-1: -38%; ATXN2 expr inh: -3%; GLP-1R inv ag: inconclusive; TGFb SMAD3 inh: 8.9µM*; TGFb CAGA inh: 23µM*; HepG2 tox-2: 16µM*; CCL64 TGFb inh: 6.5µM*; TGFb COP inh: 24%
